# Values joined by “and” are separate entries in the source; they are usually repeats but may differ in a detail not shown here. Equal entries are not always repeated. Records with an inconclusive call do not appear. Where a call stands in place of a potency, no number is given. Active and inactive are the calls of the source. Unless noted, calls follow the shape of the dose curve; as a rule, active = well fitted curve in the direction sought with a large enough effect; inconclusive = small, poorly fitted or top-dose-only effect, or another doubt; inactive = no such curve, though single readings can be large; an effect the other way counts as inactive or inconclusive.
# What was measured:
# [1] = High-throughput drug toxicity screening in the BPDCN cell line Cal-1 (AID 1224825; call rule not given here); settings: Cal-1 BPDCN cell viability, qHTS; at 45.8 µM (top of the series) unless noted
# Outline: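 Percent activity derived from CellTiter-Glo luminescence, scaling DMSO to 100% and 9.2 uM final bortezomib to 0%. BPDCN Cal-1 cells (500/well, RPMI plus 10% FBS) incubated with compounds 48 hours at 37C before reading.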
# [2] = qHTS assay for measurement of the activity of small molecule inhibitors on Zika virus induced Caspase-3 activity in human iPSC derived neural progenitor cells (hNPCs) (AID 1224857); also: nearly all actives have a fitted effect of over 65% in size; also: potency is read from the fitted curve at half-maximal effect
# Outline: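 After overnight (16–20 h) culture at 350 cells/well, hNPCs get compound, then ZIKV 2 FFU/cell one hour later. Six hours on, Caspase-Glo 3/7 is added and luminescence measured.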
# [3] = qHTS assay for measurement of the activity of small molecule inhibitors on Zika virus induced Caspase-3 activity in human astrocytoma cells (AID 1224859)
# Outline: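 Inhibition of Zika-induced caspase-3/7 activity: SNB-19 cells, 1 h compound pretreatment, ZIKV 2 FFU/cell for 6 h at 37 C, Caspase-Glo luminescence read-out.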
# [4] = qHTS Screen of the MIPE 4.0 Collection Against Ewings Sarcoma (RDES) (AID 1259252); also: nearly all actives have a fitted effect of over 35% in size; also: potency is read from the fitted curve at half-maximal effect
# Outline: (§1)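 CellTiter-Glo luminescence after 48 h compound exposure (titration) gave viability; percent activity used DMSO-treated cells as no inhibition and medium-only wells as full inhibition. Cells grown in RPMI/5% FBS, dosed 4 h post-seeding.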
# [5] = P-glycoprotein substrates identified in KB-3-1 adenocarcinoma cell line, qHTS therapeutic library screen (AID 1346986); also: nearly all actives have a fitted effect of over 60% in size;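 also: potency is read from the fitted curve at half-maximal effect; potency is for cytotoxicity meaning loss of cell viability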
# Outline: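 Viability read by CellTiter-Glo after 72 h compound exposure in dose-response of KB-3-1 and KB-8-5-11 (P-gp-high) cells. Hits needed AC50 < 10 uM, >50% maximum response and curve class -1.1 to -2.4. Cherry-picks retested ± tariquidar, including pcDNA/MDR-19 HEK-293 pair.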
# [6] = P-glycoprotein substrates identified in KB-8-5-11 adenocarcinoma cell line, qHTS therapeutic library screen (AID 1346987); also: nearly all actives have a fitted effect of over 65% in size; also: potency is read from the fitted curve at half-maximal effect
# Outline: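 Compounds are pinned in dose-response onto KB-8-5-11 cells (500 cells/well, colchicine-free medium) and left 72 h at 37 degree C. CellTiter-Glo luminescence then yields AC50 values.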
# [7] = Natriuretic polypeptide receptor (hNpr1) antagonism - Pilot counterscreen GloSensor control cell line (AID 1347045; calls by dose curve)
# Outline: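 Control counterscreen: luciferase cGMP-biosensor HEK293 cells (no Npr1) received compound for 30 min at room temperature after GloSensor substrate loading. Luminescence was measured before and 20 min after soluble guanylyl cyclase activation by 50 uM nitroprusside.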
# [8] = biological target: Atrial natriuretic peptide receptor 1 (Homo sapiens) (UniProt P16066); assay: Natriuretic polypeptide receptor (hNpr1) antagonism - Pilot screen (AID 1347049; calls by dose curve;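 also: HEK293 cells with hNpr1 and GloSensor cGMP luciferase stimulated by 0.1 nM hNppA; agonist-evoked cGMP luminescence read 20 min after hNppA addition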)
# Chain of Atrial natriuretic peptide receptor 1 (Homo sapiens) (P16066 whole entry, looked up): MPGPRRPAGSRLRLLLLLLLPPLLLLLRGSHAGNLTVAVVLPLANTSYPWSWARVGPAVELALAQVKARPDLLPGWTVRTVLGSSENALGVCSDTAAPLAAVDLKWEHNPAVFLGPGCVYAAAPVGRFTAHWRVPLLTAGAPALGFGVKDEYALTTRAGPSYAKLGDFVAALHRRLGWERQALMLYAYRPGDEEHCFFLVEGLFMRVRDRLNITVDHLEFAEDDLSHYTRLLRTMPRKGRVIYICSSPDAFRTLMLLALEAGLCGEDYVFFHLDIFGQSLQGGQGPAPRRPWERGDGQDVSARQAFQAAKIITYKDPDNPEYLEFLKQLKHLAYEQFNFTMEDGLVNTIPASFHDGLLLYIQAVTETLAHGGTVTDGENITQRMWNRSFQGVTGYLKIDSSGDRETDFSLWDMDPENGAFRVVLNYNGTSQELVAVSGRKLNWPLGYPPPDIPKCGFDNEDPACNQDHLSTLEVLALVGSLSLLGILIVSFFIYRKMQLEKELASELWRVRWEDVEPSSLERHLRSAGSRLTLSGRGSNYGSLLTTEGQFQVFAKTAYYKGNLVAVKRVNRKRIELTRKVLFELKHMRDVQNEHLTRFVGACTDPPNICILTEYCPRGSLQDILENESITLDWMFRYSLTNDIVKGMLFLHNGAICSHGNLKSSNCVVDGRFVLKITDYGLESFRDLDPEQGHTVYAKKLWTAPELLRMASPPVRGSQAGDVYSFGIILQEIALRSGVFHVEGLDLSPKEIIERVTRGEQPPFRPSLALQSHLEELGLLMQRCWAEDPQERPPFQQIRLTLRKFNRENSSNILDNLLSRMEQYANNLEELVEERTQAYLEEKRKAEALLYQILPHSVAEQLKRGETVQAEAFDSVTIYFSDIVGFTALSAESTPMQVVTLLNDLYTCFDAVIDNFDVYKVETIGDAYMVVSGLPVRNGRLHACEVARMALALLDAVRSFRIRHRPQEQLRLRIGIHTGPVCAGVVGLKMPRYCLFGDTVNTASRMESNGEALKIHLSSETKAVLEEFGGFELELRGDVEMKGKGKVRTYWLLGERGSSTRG
# Outline: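 Receptor antagonism read as cGMP-dependent luminescence in hNpr1/pGS-40F HEK293 cells: pre-read after 30 min compound exposure, post-read 20 min after hNppA agonist at 0.1 nM final, all at room temperature, protected from light; A-71915 titration as control.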
# [9] = biological target: Atrial natriuretic peptide receptor 2 (Homo sapiens) (UniProt P20594); assay: Natriuretic polypeptide receptor (hNpr2) antagonism - Pilot subtype selectivity assay (AID 1347050; calls by dose curve)
# Chain of Atrial natriuretic peptide receptor 2 (Homo sapiens) (P20594 whole entry, looked up): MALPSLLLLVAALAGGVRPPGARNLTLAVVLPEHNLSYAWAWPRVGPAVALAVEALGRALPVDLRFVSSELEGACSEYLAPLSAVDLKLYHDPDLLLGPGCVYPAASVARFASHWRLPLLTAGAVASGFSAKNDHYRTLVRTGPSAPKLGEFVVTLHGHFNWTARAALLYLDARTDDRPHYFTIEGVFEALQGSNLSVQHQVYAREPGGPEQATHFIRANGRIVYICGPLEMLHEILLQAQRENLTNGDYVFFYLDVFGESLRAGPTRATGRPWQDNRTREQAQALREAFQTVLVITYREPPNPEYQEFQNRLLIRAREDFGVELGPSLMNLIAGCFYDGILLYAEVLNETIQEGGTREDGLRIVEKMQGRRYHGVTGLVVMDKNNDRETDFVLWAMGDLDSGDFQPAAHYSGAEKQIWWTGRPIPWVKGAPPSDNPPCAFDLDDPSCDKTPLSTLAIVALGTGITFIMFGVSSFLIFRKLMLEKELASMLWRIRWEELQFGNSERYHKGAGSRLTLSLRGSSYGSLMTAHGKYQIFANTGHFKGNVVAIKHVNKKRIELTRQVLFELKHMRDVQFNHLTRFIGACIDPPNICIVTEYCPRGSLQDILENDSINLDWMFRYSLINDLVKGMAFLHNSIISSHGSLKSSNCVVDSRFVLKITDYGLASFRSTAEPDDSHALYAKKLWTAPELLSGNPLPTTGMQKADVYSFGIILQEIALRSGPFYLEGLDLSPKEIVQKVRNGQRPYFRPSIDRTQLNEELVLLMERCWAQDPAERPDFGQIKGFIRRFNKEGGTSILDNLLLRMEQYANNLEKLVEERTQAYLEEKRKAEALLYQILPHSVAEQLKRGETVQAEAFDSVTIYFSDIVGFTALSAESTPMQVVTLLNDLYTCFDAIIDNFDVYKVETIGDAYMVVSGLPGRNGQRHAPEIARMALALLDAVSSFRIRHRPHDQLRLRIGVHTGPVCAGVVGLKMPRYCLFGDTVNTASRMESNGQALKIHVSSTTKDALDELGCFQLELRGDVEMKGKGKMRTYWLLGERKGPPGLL
# Outline: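 Antagonist mode: compounds (LOPAC1280, seven 1:5 dilutions) added 30 min before 1 nM hNppC stimulation of hNpr2-HEK293 cGMP-sensor cells; luminescence read before and 20 min after agonist at ambient temperature.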
# [10] = qHTS Screen of the MIPE 4.0 Collection Against Ewings Sarcoma (TC71) (AID 1259253); also: nearly all actives have a fitted effect of over 40% in size; also: potency is read from the fitted curve at half-maximal effect
# Outline: as §1
# [11] = qHTS assay to identify small molecule inhibitors of chordoma cells - UCH-1 (AID 1259355); also: nearly all actives have a fitted effect of over 55% in size; also: potency is read from the fitted curve at half-maximal effect
# Outline: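 800 cells/well, overnight attach; compounds pinned at 15 concs, then auranofin/camptothecin/doxorubicin/rubitecan/topotecan combo added; 48hr 37 C, 5% CO2; CellTiter-Glo, 30min RT, luminescence.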
# [12] = qHTS assay to identify small molecule inhibitors of chordoma cells - UCH-2 (AID 1259356)
# [13] = qHTS Screen of the MIPE 4.0 Collection Against Ewings Sarcoma (TC32) (AID 1259256); also: nearly all actives have a fitted effect of over 45% in size; also: potency is read from the fitted curve at half-maximal effect
# Outline: as §1
# [14] = Identifying Small Molecule Inhibitors of Pancreatic Cancer Stem Cells (SN12C, Adherent) (AID 1259358);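 also: cell survival measured after 48 h of compound exposure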; also: potency is read from the fitted curve at half-maximal effect
# Outline: (§2)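 Cytotoxicity read by CellTiter-Glo luminescence after 48 h compound exposure at 37C; percent activity scaled between DMSO-treated cells and cell-free wells. Spheroid formats used cells pre-formed 14 days in stem cell media on hydrogel.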
# [15] = Identifying Small Molecule Inhibitors of Pancreatic Cancer Stem Cells (A278, Adherent) (AID 1259361); also: nearly all actives have a fitted effect of over 35% in size
# Outline: as §2
# [16] = qHTS Screen of the MIPE 4.0 Collection Against Ewings Sarcoma (EW8) (AID 1259255); also: nearly all actives have a fitted effect of over 35% in size; also: potency is read from the fitted curve at half-maximal effect
# Outline: as §1
# [17] = Identifying Small Molecule Inhibitors of Pancreatic Cancer Stem Cells (SN12C, Spheroid) (AID 1259360); settings: Potency: SN12C spheroid viability
# Outline: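 Adherent (2D) versus sphere (3D) formats; spheres generated 14 d in SCM beforehand. Compound transferred by pin tool after 4 h, 48 h incubation, CellTiter-Glo endpoint.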
smiles,measurement,setting,value
O=C1NC(=O)C(c2ccccc2[N+](=O)[O-])=C1Nc1ccc(O)c(Cl)c1,viability (% of control),[1],36.6%
same,Potency,[2],20.9 µM (active)
same,Potency,[3],inactive
same,Potency,[4],20.9 µM (active)
same,Potency,[5],inactive
same,Potency,[6],inactive
same,Potency,[7],inactive
same,Potency,[8],inactive
same,Potency,[9],inactive
COC(=O)C1=C(C)NC(C)=C(C(=O)OC(C)C)C1c1cccc2nonc12 (stereo not given),viability (% of control),[1],105%
same,Potency,[2],inactive
same,Potency,[3],inactive
same,Potency,[4],23.5 µM (active)
same,Potency,[10],26.4 µM (active)
same,Potency,[11],inactive
same,Potency,[12],inactive
same,Potency,[6],inactive
Cc1cc2cc3c(C)cc(=O)oc3c(C)c2o1,viability (% of control),[1],8.43%
same,Potency,[2],inactive
same,Potency,[3],inactive
same,Potency,[4],7.43 µM (active)
same,Potency,[10],11.8 µM (active)
same,Potency,[13],16.6 µM (active)
same,Potency,[11],inactive
same,Potency,[12],inactive
same,Potency,[5],inactive
O=c1c(O)c(-c2ccc(O)cc2O)oc2cc(O)cc(O)c12,viability (% of control),[1],84.9%
same,Potency,[2],inactive
same,Potency,[3],inactive
same,Potency,[4],inactive
same,Potency,[10],inactive
same,Potency,[6],inactive
same,Potency,[7],inactive
same,Potency,[8],inactive
same,Potency,[9],inactive
CN(c1nccc(=O)[nH]1)C1CCN(c2nc3ccccc3n2Cc2ccc(F)cc2)CC1,viability (% of control),[1],108%
same,Potency,[2],inactive
same,Potency,[3],inactive
same,Potency,[4],13.2 µM (active)
same,Potency,[10],18.7 µM (active)
same,Potency,[11],inactive
same,Potency,[12],inactive
same,Potency,[5],inactive
same,Potency,[6],inactive
C[C@@H](c1ncncc1F)[C@](O)(Cn1cncn1)c1ccc(F)cc1F,viability (% of control),[1],55.6%
same,Potency,[2],inactive
same,Potency,[3],inactive
same,Potency,[4],inactive
same,Potency,[10],inactive
same,Potency,[13],inactive
CCN(CC)CCOc1ccc(Cc2ccccc2)cc1,viability (% of control),[1],100%
same,Potency,[2],inactive
same,Potency,[3],inactive
same,Potency,[4],18.7 µM (active)
same,Potency,[11],inactive
same,Potency,[12],inactive
same,Potency,[6],inactive
COc1cc(Nc2c(C#N)cnc3cc(OCCCN4CCN(C)CC4)c(OC)cc23)c(Cl)cc1Cl,viability (% of control),[1],3.18%
same,Potency,[2],inactive
same,Potency,[3],inactive
same,Potency,[4],3.32 µM (active)
same,Potency,[10],18.7 µM (active)
same,Potency,[14],26.4 µM (active)
same,IC50 (viability decrease),[15],23.5 µM (active)
same,Potency,[5],18.4 µM (active)
CCCCN(CCCC)CCC(O)c1cc2c(Cl)cc(Cl)cc2c2cc(C(F)(F)F)ccc12 (stereo not given),viability (% of control),[1],64.8%
same,Potency,[2],inactive
same,Potency,[3],inactive
same,Potency,[4],inactive
same,Potency,[16],inactive
same,Potency,[12],inactive
O=c1c(O)c(-c2cc(O)c(O)c(O)c2)oc2cc(O)cc(O)c12,viability (% of control),[1],111%
same,Potency,[2],inactive
same,Potency,[3],inactive
same,Potency,[4],16.6 µM (active)
same,Potency,[10],inactive
same,Potency,[13],inactive
same,Potency,[6],inactive
same,Potency,[7],inactive
same,Potency,[9],inactive
CC1(C)CCC(C)(C)c2cc(NC(=O)c3ccc(C(=O)O)cc3)ccc21,viability (% of control),[1],66%
same,Potency,[2],inactive
same,Potency,[3],inactive
same,Potency,[4],23.5 µM (active)
same,Potency,[10],18.7 µM (active)
same,Potency,[11],inactive
same,Potency,[12],inactive
same,Potency,[6],inactive
Cc1ccc(Nc2nccc(N(C)c3ccc4c(C)n(C)nc4c3)n2)cc1S(N)(=O)=O,viability (% of control),[1],62.5%
same,Potency,[2],inactive
same,Potency,[3],inactive
same,Potency,[4],11.8 µM (active)
same,Potency,[16],inactive
same,Potency,[14],18.7 µM (active)
same,Potency,[17],inactive
same,Potency,[6],inactive
CC(=O)O[C@H]1C(=O)[C@@]2(C)C([C@H](OC(=O)c3ccccc3)[C@]3(O)C[C@H](OC(=O)[C@H](O)[C@@H](NC(=O)c4ccccc4)c4ccccc4)C(C)=C1C3(C)C)[C@]1(OC(C)=O)CO[C@@H]1C[C@@H]2O (stereo not given in full),viability (% of control),[1],12.8%
same,Potency,[2],inactive
same,Potency,[3],inactive
same,Potency,[4],inactive
same,Potency,[16],inactive
same,Potency,[6],209 nM (active) and 1.01 µM (active)
same,Potency,[7],inactive
same,Potency,[9],inactive
CCCc1cc(=O)[nH]c(=S)[nH]1,viability (% of control),[1],14.9%
same,Potency,[2],inactive
same,Potency,[3],inactive
same,Potency,[4],inactive
same,Potency,[10],inactive
same,Potency,[11],inactive
same,Potency,[12],inactive
same,Potency,[5],inactive
NCCCCNCCCN,viability (% of control),[1],3.12%
same,Potency,[2],inactive
same,Potency,[3],inactive
same,Potency,[4],inactive
same,Potency,[10],inactive
same,Potency,[7],inactive
same,Potency,[8],inactive
same,Potency,[9],inactive
CC(=O)NC[C@H]1CN(c2ccc(N3CCOCC3)c(F)c2)C(=O)O1,viability (% of control),[1],105%
same,Potency,[2],inactive
same,Potency,[3],inactive
same,Potency,[4],inactive
same,Potency,[11],inactive
same,Potency,[12],inactive
same,Potency,[6],inactive
C=CCc1cc(OC)c(O)c(C(=O)NCCO)c1,viability (% of control),[1],128%
same,Potency,[2],inactive
same,Potency,[3],inactive
same,Potency,[16],inactive
same,Potency,[11],inactive
same,Potency,[12],inactive
CCOC(=O)C(C)Oc1cccc2c(=O)n(CC(=O)Nc3ccc4c(c3)OCCO4)ccc12 (stereo not given),viability (% of control),[1],88%
same,Potency,[2],inactive
same,Potency,[3],inactive
same,Potency,[10],inactive
same,Potency,[16],2.64 µM (active)
same,Potency,[13],3.32 µM (active)
same,Potency,[14],inactive
same,Potency,[17],inactive
same,Potency,[5],inactive
same,Potency,[6],inactive
same,Potency,[7],inactive
same,Potency,[8],inactive
same,Potency,[9],inactive
CN1CCC(=C2c3ccccc3CCc3sccc32)CC1,viability (% of control),[1],69%
same,Potency,[2],inactive
same,Potency,[3],inactive
same,Potency,[11],inactive
same,Potency,[12],inactive
C=C(c1ccc(C(=O)O)cc1)c1cc2c(cc1C)C(C)(C)CCC2(C)C,viability (% of control),[1],89.3%
same,Potency,[2],inactive
same,Potency,[3],inactive
same,Potency,[10],inactive
same,Potency,[13],inactive
same,Potency,[11],inactive
same,Potency,[12],inactive
COc1cc(C(C)=O)ccc1OCCCN1CCC(c2noc3cc(F)ccc23)CC1,viability (% of control),[1],52.5%
same,Potency,[2],inactive
same,Potency,[3],inactive
same,Potency,[5],inactive
CC[C@]1(O)C[C@H]2CN(CCc3c([nH]c4ccccc34)[C@@](C(=O)OC)(c3cc4c(cc3OC)N(C=O)[C@H]3[C@@](O)(C(=O)OC)[C@H](OC(C)=O)[C@]5(CC)C=CCN6CC[C@]43[C@@H]65)C2)C1,viability (% of control),[1],10.9%
same,Potency,[2],inactive
same,Potency,[3],inactive
same,Potency,[10],0.0033 µM (active)
same,Potency,[13],inactive
same,Potency,[11],0.224 µM (active)
same,Potency,[12],inactive
same,Potency,[6],1.05 µM (active)
Nc1nc(OCc2ccccc2)c2[nH]cnc2n1,viability (% of control),[1],39.4%
same,Potency,[2],inactive
same,Potency,[3],inactive
same,Potency,[10],13.2 µM (active)
same,Potency,[16],26.4 µM (active)
same,Potency,[7],inactive
same,Potency,[8],inactive
same,Potency,[9],inactive
CCc1nc(N)nc(N)c1-c1ccc(Cl)cc1,viability (% of control),[1],37.1%
same,Potency,[2],inactive
same,Potency,[3],inactive
same,Potency,[10],1.32 µM (active)
same,Potency,[13],2.64 µM (active)
same,Potency,[11],inactive
same,Potency,[12],inactive

# — PubChem BioAssay (NCATS)
